The values that follow come from ChEMBL document CHEMBL3988442, “University of Dundee, Small-Polar-MMV Screening Library” (2021).

Common to all, as to design: scale not given: direction of the effect not stated beside the values
Test [1] concerns the target Protein translocase subunit SecA (Escherichia coli (strain K12)) (UniProt P10408). In words: Assay to Identify E. coli SecA ATPase Inhibitors. In kind it is functional. As to conditions: 30 µM.
In test [2] the target is T1, Ubiquitin-activating enzyme e1, putative (Leishmania donovani (strain BPK282A1)) (UniProt E9BSI1).
T1 sequence (whole entry): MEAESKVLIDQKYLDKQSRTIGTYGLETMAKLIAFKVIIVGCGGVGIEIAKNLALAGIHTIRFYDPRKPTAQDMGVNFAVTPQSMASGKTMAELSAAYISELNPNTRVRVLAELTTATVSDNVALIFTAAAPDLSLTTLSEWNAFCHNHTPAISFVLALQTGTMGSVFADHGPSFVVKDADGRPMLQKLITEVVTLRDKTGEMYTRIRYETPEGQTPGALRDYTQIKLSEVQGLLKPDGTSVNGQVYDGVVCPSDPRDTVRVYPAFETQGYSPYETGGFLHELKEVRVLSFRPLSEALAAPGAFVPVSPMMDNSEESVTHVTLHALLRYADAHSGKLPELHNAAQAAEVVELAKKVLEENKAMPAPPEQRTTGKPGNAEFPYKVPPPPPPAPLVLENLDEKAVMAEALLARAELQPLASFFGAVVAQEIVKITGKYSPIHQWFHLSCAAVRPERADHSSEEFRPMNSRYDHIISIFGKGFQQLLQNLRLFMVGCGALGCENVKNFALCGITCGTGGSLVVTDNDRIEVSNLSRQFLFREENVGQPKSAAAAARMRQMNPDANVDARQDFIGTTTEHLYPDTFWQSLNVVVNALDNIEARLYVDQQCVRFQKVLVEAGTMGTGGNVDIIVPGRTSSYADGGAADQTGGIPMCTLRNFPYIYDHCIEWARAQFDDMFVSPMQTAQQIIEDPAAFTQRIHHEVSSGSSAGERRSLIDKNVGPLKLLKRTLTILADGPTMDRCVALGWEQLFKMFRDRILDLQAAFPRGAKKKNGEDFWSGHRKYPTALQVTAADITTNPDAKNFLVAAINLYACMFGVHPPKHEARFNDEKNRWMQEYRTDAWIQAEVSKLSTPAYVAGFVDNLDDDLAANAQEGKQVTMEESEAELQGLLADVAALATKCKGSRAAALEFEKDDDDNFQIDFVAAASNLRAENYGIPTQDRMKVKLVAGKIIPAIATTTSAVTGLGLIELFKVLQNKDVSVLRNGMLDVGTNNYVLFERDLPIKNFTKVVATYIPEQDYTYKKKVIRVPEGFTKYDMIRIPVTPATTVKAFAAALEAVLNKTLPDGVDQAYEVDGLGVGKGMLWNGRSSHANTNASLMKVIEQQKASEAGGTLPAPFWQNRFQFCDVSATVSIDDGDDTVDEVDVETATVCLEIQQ
Kind of test: Leishmania donovani Ubiquitin Activating Enzyme (LdE1). The class given is functional. Conditions: 30 µM.

Test [3] addresses AMP-activated protein kinase, AMPK (Homo sapiens) (UniProt P54646+O43741+P54619+Q9UGJ0+Q9Y478+Q13131+Q9UGI9). Kind of test: AMP-dependent Kinase enzyme assay. An in vitro enzyme assay that detects ADP turnover that is directly proportional to AMPK activity. This uses naive AMPK that is activated during the assay with MK-8722. In kind it is functional. Conditions: 30 µM.
Test [4] concerns the target Sialic acid-binding Ig-like lectin 9 (Homo sapiens) (UniProt Q9Y336). In words: Hs-Siglec9 ALPHAscreen SOP 20170721. Conditions: 10 µM.
For the next test, the system named is Trypanosoma cruzi. Kind of test: Trypanosoma cruzi phosphomannomutase and mannose-1-phosphate guanylyltransferase assay. As to conditions: 10 µM. In kind it is functional.
Test [5] deals with T2, Arginase-2, mitochondrial (Homo sapiens) (UniProt P78540).
T2 sequence (whole entry): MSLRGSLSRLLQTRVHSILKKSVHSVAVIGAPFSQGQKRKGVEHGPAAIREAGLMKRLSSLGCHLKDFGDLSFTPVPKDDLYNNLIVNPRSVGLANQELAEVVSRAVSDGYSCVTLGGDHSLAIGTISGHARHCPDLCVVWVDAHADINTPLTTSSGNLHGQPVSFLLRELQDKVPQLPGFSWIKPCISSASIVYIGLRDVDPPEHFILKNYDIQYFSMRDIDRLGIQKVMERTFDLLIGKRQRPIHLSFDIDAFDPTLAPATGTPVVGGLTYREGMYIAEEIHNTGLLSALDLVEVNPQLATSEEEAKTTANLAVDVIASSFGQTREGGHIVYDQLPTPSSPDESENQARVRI
Kind of test: in vitro enzyme assay to detect the production of urea directly proportional to the activity of Arginase II. Further: in the data most compounds retested in dose-response had high values. The class given is functional. Conditions: 33.3 µM.

The target in test [6] is T3, Proteasome subunit beta (Trypanosoma cruzi) (UniProt O96673).
T3 sequence (whole entry): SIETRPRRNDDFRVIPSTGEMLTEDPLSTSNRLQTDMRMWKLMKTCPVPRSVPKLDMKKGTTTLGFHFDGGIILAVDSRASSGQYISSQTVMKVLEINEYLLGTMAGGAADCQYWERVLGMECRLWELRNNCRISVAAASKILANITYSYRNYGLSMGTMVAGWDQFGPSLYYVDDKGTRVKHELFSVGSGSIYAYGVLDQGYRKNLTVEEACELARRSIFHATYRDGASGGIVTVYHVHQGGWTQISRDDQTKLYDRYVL
Kind of test: Trypanosoma cruzi proteasome chymotrypsin-like activity (TcProtChymo) assay. Further: in the data most compounds retested in dose-response had high values. As to conditions: 9.37 µM. In kind it is functional.

For another test, the species on record is Homo sapiens. Kind of test: To identify inhibition of the IFN signalling (Jak-Stat) pathway via expression of an eGFP reporter gene under the control of an IFN-stimulated response element (ISRE) containing MxA promoter. In kind it is functional. As to conditions: 30 µM. A general note: Reporter assays use an easily measured gene product as a stand-in for the process of interest.

Test [7] has as its target T4, Tyrosyl-tRNA synthetase, putative (Trypanosoma cruzi (strain CL Brener)) (UniProt Q4DSP6).
T4 sequence (whole entry): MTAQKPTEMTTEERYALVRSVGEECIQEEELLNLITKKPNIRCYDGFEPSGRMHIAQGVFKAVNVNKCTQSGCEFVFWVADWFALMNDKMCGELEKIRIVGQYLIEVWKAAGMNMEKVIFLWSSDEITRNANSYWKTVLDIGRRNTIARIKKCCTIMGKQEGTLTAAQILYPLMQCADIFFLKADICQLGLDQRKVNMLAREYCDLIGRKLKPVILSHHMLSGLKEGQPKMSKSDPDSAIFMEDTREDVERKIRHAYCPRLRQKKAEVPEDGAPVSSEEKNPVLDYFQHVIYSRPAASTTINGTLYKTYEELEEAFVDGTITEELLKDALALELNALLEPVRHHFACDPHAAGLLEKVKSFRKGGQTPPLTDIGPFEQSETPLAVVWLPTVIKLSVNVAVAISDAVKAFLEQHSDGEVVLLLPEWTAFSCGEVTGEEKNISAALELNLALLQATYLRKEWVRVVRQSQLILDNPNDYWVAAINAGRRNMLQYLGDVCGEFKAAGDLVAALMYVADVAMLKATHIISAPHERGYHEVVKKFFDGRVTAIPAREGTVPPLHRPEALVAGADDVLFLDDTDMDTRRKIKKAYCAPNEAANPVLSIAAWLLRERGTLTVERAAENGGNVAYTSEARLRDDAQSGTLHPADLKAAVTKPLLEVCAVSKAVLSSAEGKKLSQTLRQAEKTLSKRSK
Kind of test: Trypanosoma cruzi tyrosyl tRNA synthetase (TcYRS) _High Tyrosine SOP. Further: in the data most compounds retested in dose-response had high values. As to conditions: 30 µM. The class given is functional.

Test [8] deals with T4, Tyrosyl-tRNA synthetase, putative (Trypanosoma cruzi (strain CL Brener)). Kind of test: Trypanosoma cruzi tyrosyl tRNA synthetase (TcYRS) SOP. The class given is functional. As to conditions: 30 µM.
In test [9] the target is Chromo domain-containing protein 1 (Saccharomyces cerevisiae (strain ATCC 204508 / S288c) (Baker's yeast)) (UniProt P32657). In words: ScCHD-1 Enzyme Inhibition Assay. Further: in the data most compounds retested in dose-response had high values. In kind it is functional. As to conditions: 30 µM.
Chain of Chromo domain-containing protein 1 (Saccharomyces cerevisiae (strain ATCC 204508 / S288c) (Baker's yeast)) (P32657 whole entry, the tested form may be a part): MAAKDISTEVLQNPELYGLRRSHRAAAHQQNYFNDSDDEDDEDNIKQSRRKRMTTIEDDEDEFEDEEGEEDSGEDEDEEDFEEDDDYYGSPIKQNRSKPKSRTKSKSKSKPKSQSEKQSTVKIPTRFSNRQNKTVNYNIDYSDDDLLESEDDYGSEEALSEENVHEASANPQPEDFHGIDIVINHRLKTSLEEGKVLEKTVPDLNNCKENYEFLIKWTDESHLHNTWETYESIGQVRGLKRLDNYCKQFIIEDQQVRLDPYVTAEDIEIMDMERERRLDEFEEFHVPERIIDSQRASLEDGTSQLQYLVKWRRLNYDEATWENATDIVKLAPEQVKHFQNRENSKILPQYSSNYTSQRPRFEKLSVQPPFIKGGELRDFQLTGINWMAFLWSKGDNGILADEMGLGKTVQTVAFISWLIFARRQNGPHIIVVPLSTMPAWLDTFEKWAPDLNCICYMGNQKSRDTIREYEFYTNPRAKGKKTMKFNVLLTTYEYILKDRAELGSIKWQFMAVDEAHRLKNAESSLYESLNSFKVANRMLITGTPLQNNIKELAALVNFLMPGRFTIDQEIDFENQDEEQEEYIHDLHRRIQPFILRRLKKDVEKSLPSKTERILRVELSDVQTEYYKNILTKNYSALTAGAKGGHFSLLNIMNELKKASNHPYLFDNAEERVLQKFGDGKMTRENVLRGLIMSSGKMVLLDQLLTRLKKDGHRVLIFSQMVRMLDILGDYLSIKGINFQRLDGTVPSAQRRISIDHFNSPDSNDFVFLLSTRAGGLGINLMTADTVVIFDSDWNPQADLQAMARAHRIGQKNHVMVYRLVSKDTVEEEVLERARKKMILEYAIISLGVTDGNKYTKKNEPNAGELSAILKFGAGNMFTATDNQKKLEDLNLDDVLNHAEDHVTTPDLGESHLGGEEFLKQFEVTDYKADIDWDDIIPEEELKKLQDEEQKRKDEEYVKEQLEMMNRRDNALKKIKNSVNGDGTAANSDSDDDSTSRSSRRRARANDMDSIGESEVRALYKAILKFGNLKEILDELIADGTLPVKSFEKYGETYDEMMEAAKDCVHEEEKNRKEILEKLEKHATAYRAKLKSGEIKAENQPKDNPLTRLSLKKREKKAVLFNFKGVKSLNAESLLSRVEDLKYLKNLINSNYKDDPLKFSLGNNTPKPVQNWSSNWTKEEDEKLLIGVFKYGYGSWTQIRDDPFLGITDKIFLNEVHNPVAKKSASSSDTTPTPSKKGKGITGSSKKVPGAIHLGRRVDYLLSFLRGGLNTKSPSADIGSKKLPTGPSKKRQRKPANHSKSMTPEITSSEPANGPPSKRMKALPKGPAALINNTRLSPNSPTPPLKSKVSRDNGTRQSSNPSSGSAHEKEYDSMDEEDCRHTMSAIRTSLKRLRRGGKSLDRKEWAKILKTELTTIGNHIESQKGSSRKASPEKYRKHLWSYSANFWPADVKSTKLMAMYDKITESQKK

For some of these results: Potency and affinity values are given separately.

Chain of Protein translocase subunit SecA (Escherichia coli (strain K12)) (P10408 whole entry): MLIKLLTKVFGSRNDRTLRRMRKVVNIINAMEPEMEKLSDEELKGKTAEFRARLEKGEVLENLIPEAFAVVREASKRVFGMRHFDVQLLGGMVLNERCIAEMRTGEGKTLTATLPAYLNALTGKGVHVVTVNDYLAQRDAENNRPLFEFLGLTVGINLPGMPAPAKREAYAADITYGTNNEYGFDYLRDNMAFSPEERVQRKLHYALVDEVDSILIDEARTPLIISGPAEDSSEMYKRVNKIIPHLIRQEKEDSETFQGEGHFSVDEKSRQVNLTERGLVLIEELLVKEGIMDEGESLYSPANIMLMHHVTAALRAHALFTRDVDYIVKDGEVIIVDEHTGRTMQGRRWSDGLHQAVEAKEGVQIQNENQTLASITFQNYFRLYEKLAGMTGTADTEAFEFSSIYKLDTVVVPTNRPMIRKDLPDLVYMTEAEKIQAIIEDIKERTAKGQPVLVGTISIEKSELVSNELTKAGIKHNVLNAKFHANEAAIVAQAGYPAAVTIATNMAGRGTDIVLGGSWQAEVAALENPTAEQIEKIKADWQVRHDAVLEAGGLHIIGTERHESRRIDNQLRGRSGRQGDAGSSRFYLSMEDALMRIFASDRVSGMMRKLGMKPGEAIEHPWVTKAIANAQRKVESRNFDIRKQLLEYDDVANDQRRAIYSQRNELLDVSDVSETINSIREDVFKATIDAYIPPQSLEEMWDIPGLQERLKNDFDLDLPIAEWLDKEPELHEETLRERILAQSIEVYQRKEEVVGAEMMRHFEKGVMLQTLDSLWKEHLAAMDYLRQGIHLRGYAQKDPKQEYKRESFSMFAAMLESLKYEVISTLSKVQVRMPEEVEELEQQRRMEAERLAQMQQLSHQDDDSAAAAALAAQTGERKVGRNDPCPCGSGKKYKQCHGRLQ
Chain of Sialic acid-binding Ig-like lectin 9 (Homo sapiens) (Q9Y336 whole entry): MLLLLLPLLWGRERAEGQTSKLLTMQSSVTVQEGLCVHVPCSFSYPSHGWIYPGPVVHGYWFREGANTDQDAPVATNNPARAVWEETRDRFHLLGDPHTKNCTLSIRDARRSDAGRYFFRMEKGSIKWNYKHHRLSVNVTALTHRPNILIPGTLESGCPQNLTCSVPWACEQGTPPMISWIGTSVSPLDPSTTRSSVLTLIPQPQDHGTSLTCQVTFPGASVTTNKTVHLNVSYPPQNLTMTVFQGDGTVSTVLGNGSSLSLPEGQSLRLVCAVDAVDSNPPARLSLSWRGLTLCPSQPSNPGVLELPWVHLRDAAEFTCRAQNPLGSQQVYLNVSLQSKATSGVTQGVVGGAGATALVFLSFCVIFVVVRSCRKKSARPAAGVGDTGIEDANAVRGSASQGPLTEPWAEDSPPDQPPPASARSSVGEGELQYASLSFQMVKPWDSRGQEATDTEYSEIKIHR

As for `CN1CCN(Cc2nnc(C3CCN(CC4CC4)CC3)n2C)CC1`, the Percent Effect in test [1] came to 0.271%; in [2], 8.22%; in test [3], 4.92%; in test [4] it was 1.71%; in the test on Trypanosoma cruzi it was 3.13%; in test [5] it was 7.27%. For the same molecule, the Percent Effect in test [6] was 13.3%; in the test filed under Homo sapiens it was 22.3%; in test [7] it was 8.6%; in test [8], 17.5%; in test [9] it was -3.38%.

On to `N#Cc1cccc(C(=O)N2CCc3ncc(Cn4cccn4)n3CC2)c1`, for which the Percent Effect in test [1] is -2.76%; in test [2], -5.33%; in test [3], 6.89%; in test [4], -4.2%; in the test on Trypanosoma cruzi it was -1.74%; in test [5], -56.1%. Further, the Percent Effect in [6] is 2.22%; in the test listed under Homo sapiens it was -20.1%; in test [7], -3.12%; in test [8] it was -2.5%; in test [9] it was -3.63%.

For the molecule `CCc1ccc(CN(CCCn2ccnc2)Cc2ccc(C)s2)o1`, the Percent Effect in test [1] was -8.95%; in [2], 1.35%; in test [3] it was 1.91%; in [4], 2.18%; with Trypanosoma cruzi it was -0.79%; in [5], -3.94%. Moreover, the Percent Effect in test [6] was 9.36%; in the test listed under Homo sapiens it was 38.5%; in test [7], 0%; in test [8] it was -6.49%; in test [9] it was -8.71%.

As to `CN1CCN(C(=O)NC2CC2)Cc2cccnc21`, the Percent Effect in [1] was -0.328%; in [2], 10.7%; in test [3] it was -1.13%; in test [4] it was 3.38%; in the test on Trypanosoma cruzi, -1.35%; in test [5] it was -23.5%. In addition, the Percent Effect is 12% in test [6]; -4.24% in the test listed under Homo sapiens; 6.25% in test [7]; 25% in test [8]; -7.54% in test [9].

As to `COc1ccc(CN2C[C@H]3CC[C@](O)(c4ccc(C)cn4)[C@H]3C2)c(F)c1`, the Percent Effect was -5% in test [1]; 6.76% in [2]; 15.2% in test [3]; 2.69% in [4]; -2.77% in the test on Trypanosoma cruzi; -1.16% in test [5]. For the same molecule, the Percent Effect was -1.56% in [6]; 13.7% in the test filed under Homo sapiens; 5.38% in test [7]; 6.49% in [8]; -8.01% in [9].

As for `CN1[C@H](Cn2cncn2)C[C@@H]2CN(Cc3cccc(C#N)c3)CC[C@@H]21`, the Percent Effect is -1.53% in [1]; 13.5% in [2]; -0.719% in test [3]; -6.04% in test [4]; 0% in the test with Trypanosoma cruzi; -2.5% in test [5]. In addition, the Percent Effect in test [6] is 15%; in the test filed under Homo sapiens, -2.04%; in test [7], 9.9%; in test [8], 13.4%; in test [9], 2.31%.

For the molecule `Cc1nc(CN(C)C2CCCN(c3cccnn3)C2)no1` (stereo unspecified), the Percent Effect was -0.0171% in test [1]; 20.8% in [2]; -7.88% in [3]; 0.261% in test [4]; -3.18% in the test on Trypanosoma cruzi; 5.34% in test [5]. Moreover, the Percent Effect in test [6] is 9.29%; in the test listed under Homo sapiens, 37.1%; in test [7], 4.85%; in test [8], 0%; in test [9], -5.56%.

For the molecule `Cc1nc(C)n(CC2CN(CCc3ccncc3)CCO2)n1` (stereo unspecified), the Percent Effect is -1.44% in test [1]; 5.48% in test [2]; 1.35% in [3]; 6.79% in test [4]; 0.979% with Trypanosoma cruzi; 3.64% in [5]. Also, the Percent Effect in [6] is 10.3%; in the test listed under Homo sapiens it was 16.9%; in [7] it was 4.3%; in [8], 10%; in [9] it was -5.67%.

Consider `CC(=O)N1CCCC(c2ccc(Nc3nc(C)cc(C)n3)cn2)C1` (stereo unspecified), for which the Percent Effect in [1] is -3.24%; in test [2], 5.33%; in test [3], 9.18%; in test [4] it was 0.842%; in the test on Trypanosoma cruzi, -1.18%; in test [5], 3.5%. The Percent Effect was -2.2% in test [6]; 4.23% in the test listed under Homo sapiens; 3.19% in test [7]; 14.1% in [8]; -7.25% in test [9].

For the molecule `Cn1nc2c(cc1=O)CN(Cc1coc(-c3cccs3)n1)CC2`, the Percent Effect in test [1] was 0.447%; in test [2] it was 16.2%; in [3], -166%; in test [4], 5.69%; in the test with Trypanosoma cruzi, 4.81%; in [5], 0.802%. For the same molecule, the Percent Effect is -1.26% in test [6]; -8.71% in the test listed under Homo sapiens; -2.46% in test [7]; 3.7% in test [8]; -4.95% in test [9].

With `CCN(CC)C(CNS(=O)(=O)c1ccc(C(=O)NC)cc1)c1ccco1` (stereo unspecified), the Percent Effect is -3.83% in test [1]; 5.41% in test [2]; 3.15% in test [3]; -5.57% in [4]; -5.47% in the test on Trypanosoma cruzi; -1.67% in test [5]. The Percent Effect amounted to 18.5% in test [6]; 13.1% in the test listed under Homo sapiens; 9.9% in [7]; 6.1% in test [8]; 7.75% in test [9].
